An excerpt weighted towards active compounds, which were near 7.3% of everything screened.
FLuc modulator: counter-screen for miR-21 project: firefly luciferase inhibitors or activators. P08659. purified FLuc, Km substrates, luminescence inhibition. Potency, µM (top dose mostly 57.5 µM), for the others: at the top dose activity change, negative = inhibition, usual class: inhibitors. 360,000 compounds, 6.9% hits;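 also: plate controls were vehicle for no effect and reference inhibitor for full effect; nearly all actives have a fitted effect of over 55% in size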
Target sequence (P08659 whole entry, looked up): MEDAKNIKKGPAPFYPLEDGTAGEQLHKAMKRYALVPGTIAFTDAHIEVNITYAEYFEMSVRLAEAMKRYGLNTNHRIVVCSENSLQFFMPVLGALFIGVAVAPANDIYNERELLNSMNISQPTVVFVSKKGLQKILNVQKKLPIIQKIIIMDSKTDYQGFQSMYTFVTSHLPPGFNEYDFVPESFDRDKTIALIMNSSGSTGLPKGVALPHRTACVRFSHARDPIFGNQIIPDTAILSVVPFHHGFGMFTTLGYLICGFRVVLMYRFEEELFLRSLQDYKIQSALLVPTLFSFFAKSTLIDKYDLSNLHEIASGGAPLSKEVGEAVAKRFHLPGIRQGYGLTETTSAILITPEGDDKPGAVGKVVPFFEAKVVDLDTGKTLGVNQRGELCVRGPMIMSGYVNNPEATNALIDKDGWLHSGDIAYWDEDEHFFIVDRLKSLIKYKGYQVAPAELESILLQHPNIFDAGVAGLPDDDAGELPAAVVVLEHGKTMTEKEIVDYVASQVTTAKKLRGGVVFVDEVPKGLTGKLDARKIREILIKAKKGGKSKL
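Purified P. pyralis luciferase (10nM final) with 10uM D-luciferin and 10uM ATP (Km levels) in 50mM Tris acetate pH 7.5, 10mM Mg acetate, 0.01% Tween-20, 0.05% BSA; qHTS 6-point titration, ~60 µM downward; luminescence read.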
Rab9 prom act: activators of Rab9 promoter | Huh7 Rab9 promoter-luciferase reporter, luminescence, 24 h | Potency, µM (highest dose often 9.22 µM), inactives show at the highest dose activation, negative = inhibition, actives largely listed as activators | 320,000 compounds, 2.8% hits; also: % of control where 0% means no effect; nearly all actives have a fitted effect of over 60% in size
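Luminescence read-out: Huh7 cells stably expressing Rab9-luciferase, treated 24 h with compound at 37 °C, then lysed with luciferase reagent for 10 min at ambient before reading.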
Luc counter: counter-screen: inhibitors of Kinase-Glo firefly luciferase | Q27757 | AID 1379 | Kinase-Glo luciferase, ATP luminescence, 8 min | 200,000 compounds, 0.28% hits | Potency, µM (doses to about 38.3 µM), for the others: at the highest dose activity change, negative = inhibition, hits mostly inhibitors; also: % is scaled to controls: 0 for no effect and ±100 for the full control effect; nearly all actives have a fitted effect of over 60% in size
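Substrate mix (final 50 mM imidazole pH 7.2, 50 mM KCl, 7 mM MgCl2, 10 uM ATP, 0.01% Tween 20, 0.05% BSA) plus pin-tool compound, then Kinase-Glo detection mix; 8 min ambient, luminescence read.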
SMN2 splice enh: SMN2 splice variant enhancement. HEK293 SMN2-luciferase splicing reporter, luminescence, 30-36 h. Potency, µM (series often up to 46.1 µM), inactives show top-dose activity change, positive = activation, most hits filed as activators. 210,000 compounds, 2.8% hits. AID 1458; also: % of control where 0% means no effect; nearly all actives have a fitted effect of over 55% in size
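HEK293 cells carry an SMN2 […]–luciferase reporter in which exon 7 inclusion puts luciferase in frame. Cells were plated 10-12 h before compound addition, then incubated 30-36 h at 37C. ONE-Glo luminescence was read; sodium butyrate at 4.5 mM final served as control.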
NPC1 prom act: NPC1 promoter activation; AID 485313; 320,000 compounds, 2.4% hits; Potency, µM (highest dose often 9.22 µM), without a hit: top-dose activation, actives largely listed as activators; Huh7 NPC1 promoter luciferase reporter, 24 h; also: % of control where 0% means no effect; nearly all actives have a fitted effect of over 60% in size
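Readout is luciferase luminescence, reflecting NPC1 promoter activation in stably transfected Huh7 cells after 24 h compound exposure at 37 °C in reduced-serum medium with 10% FBS.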
* = called active by the depositor; ? = inconclusive; nt = no result given; [ ] = dose if it differs, or a comment. Calls follow the shape of the dose curve; as a rule, active = well fitted curve in the direction sought with a large enough effect; inconclusive = small, poorly fitted or top-dose-only effect, or another doubt; inactive = no such curve, though single readings can be large; an effect the other way counts as inactive or inconclusive. Potency is read from the fitted curve at half-maximal effect.

SMILES	FLuc modulator	Rab9 prom act	Luc counter	SMN2 splice enh	NPC1 prom act
Cc1ccc(NC(=O)c2ccccc2OCC(=O)c2ccccc2)cc1	13.5µM*	-0.4%	-3.8%	23.7%	-0.2%
O=C1/C(=C/c2cccc([N+](=O)[O-])c2)Oc2cc(O)ccc21	?	2.9%	nt	nt	12.8%
O=c1c2c(nc3cc(-c4ccc(Br)cc4)[nH]n13)CCCC2	7.3%	-1.8%	-7.9%	nt	-3.3%
CC(=O)Nc1ccc(-c2csc(NCc3ccco3)n2)cc1	7.57µM*	2µM*	2.0%	12.6µM*	2.51µM*
COc1cccc(NC(=O)CCc2c(C)nn(-c3ccc(N4CCOCC4)nn3)c2C)c1	?	15.4%	nt	nt	5.6%
CCc1ccccc1NC(=O)Nc1ccc2c(c1)OCO2	1.4%	26.5%	?	-0.4%	23.6%
CCOC(=O)N/N=C(\C)c1ccc(Br)cc1	16.9µM*	17.0%	14.5%	-11.5%	12.3%
O=C(Nc1cccc(F)c1)c1ccc2c(c1)OCO2	10.7µM*	1.58µM*	-1.6%	6.31µM*	2.82µM*
Cc1cc(C)cc(-n2c(SCC(=O)N3CCc4ccccc43)nc3c([nH]c4ccccc43)c2=O)c1	-1.9%	nt	nt	nt	nt
O=C(Nc1cc(Cl)ccc1Cl)c1noc2c1CCCC2	-9.2%	-2.1%	nt	nt	2.2%
Cc1nn2c(-c3ccc(Cl)cc3)nnc2s1	-2.0%	-4.2%	14.9%	-16.8%	-0.1%
O=c1cc(O)nc(-c2ccccc2)s1	-12.5%	4.4%	-3.7%	3.4%	-2.2%
O=C(c1ccc(F)cc1)c1cc2ccc(O)cc2oc1=O	15.1µM*	15.0%	nt	nt	28.0%
O=C(Nc1ccc2nc[nH]c2c1)c1ccco1	19µM*	?	-23.6%	8.0%	19.0%
CCCn1nc2cc(C(=O)NCCc3cccs3)ccc2c1OCC	?	?	3.5%	15.8µM*	?
O=C(NCCSc1ccccn1)c1ccc(Cl)cc1	3.38µM*	0.631µM*	-0.2%	2.24µM*	0.631µM*
O=C(Nc1ccc(N2CCOCC2)c(Cl)c1)c1cccc(F)c1	4.26µM*	1.58µM*	-4.2%	10µM*	1.12µM*
O=C(COc1cccc2cccnc12)N/N=C/c1ccc(O)cc1	16.9µM*	1.4%	4.8%	12.0%	-3.8%
COc1ccc(NC(=O)/C(C#N)=C/c2ccc(C)o2)cc1	2.69µM*	nt	nt	12.6µM*	nt
Cc1cccc(C(=O)Nc2sc(-c3ccccc3)cc2C(=O)O)c1	10.7µM*	?	nt	nt	2.51µM*
Cc1nn2cc(-c3ccc(-c4ccccc4)cc3)nc2s1	0.536µM*	?	6.5%	?	0.631µM*
Cc1ccccc1NC(=O)/C(C#N)=C/c1ccc(Cl)cc1Cl	-13.5%	nt	nt	2.3%	nt
CCOC(=O)c1sc2ccccc2c1S(=O)(=O)N1CCN(c2cccc(C)c2C)CC1	-0.2%	nt	nt	nt	nt
CCn1c(C)c(C)c2cc(C(=O)NCc3cccc(C)c3)ccc21	-4.1%	nt	nt	nt	nt
O=c1c(-c2ccc3c(c2)OCCO3)coc2cc(O)cc(O)c12	4.78µM*	?	-17.3%	6.31µM*	1.78µM*
SMILES	FLuc modulator	Rab9 prom act	Luc counter	SMN2 splice enh	NPC1 prom act
COc1ccc(C(=O)Nn2cnc3ccccc3c2=O)c(OC)c1	?	2.51µM*	-0.4%	14.1µM*	2.24µM*
CC1CC1C(=O)OCC(=O)Nc1cccc(Br)c1 (stereo unspecified)	?	0.2%	nt	nt	-0.4%
O=C(NCc1ccc(Cl)cc1)c1cnc2sc(N3CCCCCC3)nn2c1=O	-1.2%	nt	nt	nt	nt
O=C(O)CCCC(=O)Nc1ccc(N2CCCC2)cc1	15.1µM*	6.2%	0.8%	-11.8%	3.8%
CCN(CC)CCCNC(=O)c1nn(-c2ccc(OC)c(Cl)c2)c(=O)c2c1c1ccccc1n2C	-2.1%	nt	nt	-5.8%	nt
Cc1ccc2c(COC(=O)c3ccccc3Br)cc(=O)oc2c1	2.69µM*	2.7%	nt	nt	?
COc1cccc(CN2C(=O)c3ccccc3C2C(=O)NCCc2ccccc2)c1 (stereo unspecified)	-5.0%	nt	nt	3.3%	nt
Cn1c(-c2ccc3ccccc3n2)[n+](C)c2ccccc21	21.3µM*	-31.3%	nt	nt	-12.4%
CCOC(=O)c1cc2c(C)n(-c3ccc(N(C)C)cc3)c(C)c2cc(C(=O)OCC)c1=O	1.69µM*	?	-1.1%	-22.6%	28.7%
COc1ccc(C(=O)Nc2cc(C)on2)cc1OC	-6.1%	1.8%	nt	nt	-2.6%
Cc1cccnc1NC(=O)C(C)Oc1ccccc1 (stereo unspecified)	7.4%	-1.1%	1.6%	6.4%	-1.9%
COc1ccc(NC(=O)CSc2nccn2Cc2ccccc2)c(OC)c1	-25.3%	5.5%	nt	nt	0.9%
CCN(C(=O)c1cccs1)c1nnc(-c2ccncc2)s1	13.5µM*	?	-2.9%	25.8%	13.8%
Nc1ccc(C(=O)OCc2nc3c(ccc4ccccc43)[nH]2)cc1	13.5µM*	?	-1.3%	154.4%	24.7%
CCN1CCN(c2cc(C)c3cc(NC(=O)/C=C/c4ccc(C)cc4)ccc3n2)CC1	?	nt	nt	6.8%	nt
CCC(=O)c1ccc(OCC(=O)Nc2nn3cnnc3s2)cc1	26.9µM*	1.2%	-1.2%	-2.7%	3.3%
Cc1cccc2c1cnn2C(=O)CCC(=O)NCC(C)c1ccccc1 (stereo unspecified)	-2.1%	-0.5%	nt	nt	1.3%
Cc1ccc(S(=O)(=O)c2cn(CC(=O)Nc3ccc4c(c3)OCO4)c3ccccc3c2=O)cc1	5.5%	nt	nt	12.5%	nt

Source: PubChem BioAssay
